# Source: PubChem (National Center for Advancing Translational Sciences (NCATS))
# Six1-Eya2 inh: blocks human Six1 binding to Eya2; Q15475+O00167; AlphaScreen GST-Six1/His-Eya2 binding, biochemical; active compounds read low; activity change, % (concentration not given with the values); 360,000 compounds, 0.56% hits; AID 651725; in the data active = activity change below about -65%; inconclusive = mostly about -30% to -63%; note: % is set by controls: 0 for no effect and ±100 for the full control effect
#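 Homogeneous AlphaScreen proximity assay pairing GST-Six1 with His-tagged Eya2 (added as 5X mix: 250 nM and 500 nM) in 50 mM Tris pH 8.0, 300 mM NaCl, 1 mM TCEP. Glutathione donor and nickel acceptor beads; 1 h, 37 °C, dark.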
# CtBP-E1A inh: blocks the CtBP interaction with E1A; AlphaScreen GST-E1A/His-CtBP binding, 1536-well; active compounds read low; activity change, % (test concentration not listed); 340,000 compounds, 0.49% hits; in the data active = activity change below about -65%; inconclusive = mostly about -30% to -63%; note: % is set by controls: 0 for no effect and ±100 for the full control effect
#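 Protein mix (5X: 125 nM each GST-E1A, His-CtBP) was incubated with pinned compound 2 h at 37 deg C in dark, in 50 mM Tris pH 8.0 buffer with 300 mM NaCl. Glutathione donor and nickel acceptor beads followed; AlphaScreen signal read after 1 h.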
# JMJD2A Tudor inh: JMJD2A Tudor domain (human) inhibition. O75164. 390,000 compounds, 4.4% hits. AID 504339. Potency, µM (top dose mostly 114 µM), inactives show at the top dose activity change, negative = inhibition, usual class: inhibitors. AlphaScreen JMJD2A-Tudor / H3K4me3 peptide binding; note: potency is the fitted concentration of half-maximal effect; % is set by controls: 0 for no effect and ±100 for the full control effect; nearly all actives have a fitted effect of over 50% in size
# HP1b binding inh: blocks HP1-beta chromodomain binding to methylated histone tails | AlphaScreen HP1-beta / biotin-H3K9me3 peptide binding | Potency, µM (series often up to 114 µM), inactives show top-dose activity change, negative = inhibition, hits mostly inhibitors | 390,000 compounds, 0.56% hits; note: potency is the fitted concentration of half-maximal effect; nearly all actives have a fitted effect of over 70% in size
# Target sequence (P83916 whole entry, looked up): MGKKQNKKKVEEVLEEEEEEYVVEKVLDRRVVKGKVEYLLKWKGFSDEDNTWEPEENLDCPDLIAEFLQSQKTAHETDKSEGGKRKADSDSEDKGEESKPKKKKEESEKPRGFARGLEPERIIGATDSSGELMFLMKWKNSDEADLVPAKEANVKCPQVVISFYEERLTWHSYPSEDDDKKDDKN
#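 AlphaScreen: HP1-beta (50 nM) preformed 30 min with biotin-H3(1-18)K9me3 peptide (50 nM) in PBS pH 7.4, 0.01% Tween-20. Compound added for 30 min at RT, then streptavidin donor/nickel chelate acceptor beads (10 ug/mL) for 30 min.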
# BAZ2B inh: inhibitors of human BAZ2B bromodomain. Q9UIF8. AlphaScreen BAZ2B-H3K14Ac peptide displacement. Potency, µM (titrated, usually from 114 µM), without a hit: at the top dose activity change, negative = inhibition, most hits filed as inhibitors. 360,000 compounds, 4.4% hits. AID 504333; note: potency is the fitted concentration of half-maximal effect; % is set by controls: 0 for no effect and ±100 for the full control effect; nearly all actives have a fitted effect of over 60% in size
#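 BAZ2B (50 nM) with biotin-H3(5-23)K14Ac peptide (50 nM) in PBS pH 7.4, 0.01% Tween-20, preformed 30 min, then compound 30 min at room temperature; top concentration 110uM. AlphaScreen streptavidin donor/nickel chelate acceptor beads (10 ug/mL final), 20 min dark, signal read.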
# G9a inh: blocks human histone lysine methyltransferase G9a; Q96KQ7; G9a H3K9 monomethylation, AlphaScreen, 2 h; 350,000 compounds, 8.8% hits; Potency, µM (top dose mostly 102 µM), without a hit: at the highest dose activity, negative = inhibition, actives largely listed as inhibitors; note: potency is the fitted concentration of half-maximal effect; % is set by controls: 0 for no effect and ±100 for the full control effect; nearly all actives have a fitted effect of over 75% in size
# Target sequence (Q96KQ7 913-1193 limits assumed): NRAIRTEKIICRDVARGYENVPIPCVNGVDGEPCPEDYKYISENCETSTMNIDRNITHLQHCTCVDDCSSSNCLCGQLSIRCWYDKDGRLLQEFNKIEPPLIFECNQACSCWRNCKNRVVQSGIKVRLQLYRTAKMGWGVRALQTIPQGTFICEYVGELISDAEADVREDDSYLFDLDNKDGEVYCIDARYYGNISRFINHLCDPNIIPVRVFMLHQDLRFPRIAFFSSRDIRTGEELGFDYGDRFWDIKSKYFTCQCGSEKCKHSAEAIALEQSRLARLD
#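 Methyltransferase reactions run at room temperature for 2 h (20 nM enzyme, 500 nM biotin-H3K9 peptide, 20 uM SAM) after a 15 min compound preincubation; product detected by AlphaScreen beads and anti-H3K9me1 antibody.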
# * marks the source's active call; other numbers are inactive results; ? = inconclusive; · = no result given; ! = a repeat was not active; [ ] = remark or other dose. An excerpt weighted towards active compounds, which were near 10% of everything screened. Unless noted, calls come from the whole dose curve; as a rule, active = well fitted inhibition curve with a large enough effect; inconclusive = small, poorly fitted or top-dose-only effect; inactive = no such curve, though single readings can be large or run the other way.
SMILES,Six1-Eya2 inh,CtBP-E1A inh,JMJD2A Tudor inh,HP1b binding inh,BAZ2B inh,G9a inh
CCOC(=O)c1cnc(SCC(=O)Nc2ccc(N3CCOCC3)cc2)nc1N,·,·,·,·,2.5%,25.1µM*
COc1cccc(/C=C/C(=O)c2ccc(C)c([N+](=O)[O-])c2)c1,5.1,11.8,-11.5%,1.0%,-27.8%,?
Cc1cn(CC(=O)NCC(C)c2ccccc2)c(=O)[nH]c1=O (stereo unspecified),4.6,3.4,-23.0%,37.7%,·,·
CC(C)(C)C(=O)Nc1cccc(C(=O)OCc2cc(=O)n3nc(C4CC4)sc3n2)c1,·,·,-8.3%,23.8%,-18.1%,?
NS(=O)(=O)c1ccc(NC(=S)NC(=O)C2CCCC2)cc1,2.0,2.6,-13.8%,34.1%,-23.1%,70.8µM*
CCOc1cc(C(c2c(C)[nH][nH]c2=O)c2c(C)[nH][nH]c2=O)ccc1OC(=O)c1cccc([N+](=O)[O-])c1,-17.7,-14.6,?,-13.9%,-35.5%,3.55µM*
NC(=O)C(CC(=O)O)NC(=O)[C@@H]1CCOc2c(I)cc([N+](=O)[O-])cc2C(=O)N[C@@H](CCC(=O)O)C(=O)N[C@@H](CO)C(=O)N1 (stereo partly specified),-0.8,3.9,?,31.7%,?,7.94µM*
Cc1noc(C)c1-c1ccc2ncnc(NCc3ccc4c(c3)OCO4)c2c1,·,·,-31.0%,·,·,·
CCN(CC)c1ccc(/C=N/N2CCN(Cc3ccccc3Cl)CC2)c(O)c1,-14.0,-13.6,31.6µM*,?,10µM*,11.2µM*
Cc1cccc(NC(=O)CN2CCN(C(=O)CN3C(=O)NC4(CC(C)CC(C)(C)C4)C3=O)CC2)c1C (stereo unspecified),-0.1,4.9,-1.3%,33.8%,·,·
CCCC(=O)Nc1nnc(S(=O)(=O)N2CCCC2)s1,0.2,2.6,-5.5%,47.7%,-1.0%,·
CC[C@@H](C)[C@H]1O[C@]2(CC[C@@H]1C)C[C@@H]1C[C@@H](C/C=C(\C)[C@@H](O[C@H]3C[C@H](OC)[C@@H](O[C@H]4C[C@H](OC)[C@@H](O)[C@H](C)O4)[C@H](C)O3)[C@@H](C)/C=C/C=C3\CO[C@@H]4[C@H](O)C(C)=C[C@@H](C(=O)O1)[C@]34O)O2,·,·,·,·,·,21.2%[12.7 µM]
Cc1cccc(OCC(=O)N2CCC(N3CCCCCC3)CC2)c1,8.7,-1.8,3.16µM*,?,?,?
C[C@]12CC[C@@H]3c4ccc(O)cc4CC[C@H]3[C@@H]1CC[C@@H]2O,1.9,6.0,-24.1%,24.0%,-35.5%,20µM*!
CC(C)(C)c1ccc(NC(=O)C2=CN3CCS(=O)(=O)N=C3C=C2)cc1,4.2,4.1,3.7%,26.3%,12.2%,7.08µM*
O=C(NC1CCCCC1)c1csnn1,-0.1,9.2,-6.2%,35.3%,·,·
O=C(Nc1ccc(Br)cn1)c1coc(=O)c(Br)c1,-16.5,1.0,-6.6%,12.6%,?,50.1µM*
Cc1c(C(=O)N(C)C)sc2c1c(=O)n(-c1ccc(Cl)c(Cl)c1)c(=O)n2CC(=O)Nc1cccc(C(F)(F)F)c1,·,·,-8.3%,25.5%,1.6%,0.9%[59 µM]
O=C1c2[nH]c(=O)[nH]c(=O)c2CN1Cc1ccccc1,4.3,16.3,-12.3%,16.0%,·,·
Cc1ccc(CS(=O)(=O)CC(C)(O)c2ccc(Cl)cc2)cc1 (stereo unspecified),-0.2,0.0,3.5%,25.3%,-4.0%,-13.4%[2.33 µM]
CC(=O)N1N=C(c2ccc([N+](=O)[O-])cc2)CC1c1ccccc1Cl (stereo unspecified),-23.2,-23.9,?,?,?,50.1µM*
CCCc1nc2c(sc3nc4c(cc32)COC(C)(C)C4)c(=O)o1,0.0,·,-4.1%,43.3%,?,22.4µM*
O=C(N/N=C\c1cccnc1)c1cc(-c2ccc(Cl)s2)[nH]n1,0.0,-16.6,56.2µM*,-8.0%,50.1µM*,31.6µM*
O=C(NCCCn1ccnc1)c1cccc(S(=O)(=O)Nc2ccc(Br)cc2)c1,2.5,-3.2,-26.9%,20.3%,-35.2%,11.2µM*
Cc1cccc(-c2nc3c4ccccc4nc(NCc4ccc(Cl)cc4)n3n2)c1,·,·,4.4%,·,7.0%,5.2%[59 µM]
SMILES,Six1-Eya2 inh,CtBP-E1A inh,JMJD2A Tudor inh,HP1b binding inh,BAZ2B inh,G9a inh
CC(C)(C)NC(=O)c1cccc(NC(=O)c2ccc(NC(=O)c3ccco3)cc2)c1,-79.4*,-16.0,-25.8%,3.9%,0.5%,-5.9%[59 µM]
Cc1c(NC(=O)c2ccccc2)cccc1[N+](=O)[O-],7.4,3.8,-3.6%,30.1%,2.7%,-3.8%[59 µM]
Cc1ccc(S(=O)(=O)Nc2csc(C)c2C(=O)O)cc1,-22.1,-2.7,-14.6%,18.6%,44.7µM*,39.8µM*
CC(C)(C)c1nnc(N/N=C/c2ccccc2O)n(N)c1=O,-91.2*,-2.1,22.4µM*,20.1%,20µM*,78.5%[59 µM]
O=C(CCc1ccccc1)NC1CC(=O)N(c2ccccc2)C1 (stereo unspecified),·,·,7.1%,40.3%,-0.5%,13.5%[59 µM]
CCN(CC)c1ccc(NC(=O)CSc2ccsc2[N+](=O)[O-])c(C)c1,-21.9,-21.2,22.4µM*,?,31.6µM*,?
c1ccc(N2CCN(C3CC4CCC3C4)CC2)cc1 (stereo unspecified),-3.3,1.5,-7.0%,35.6%,-18.0%,79.4µM*
Clc1ccccc1CSc1nc2ccncc2[nH]1,4.9,4.9,-20.4%,-1.5%,9.3%,44.7µM*
Cc1ccn2c(Nc3ccc4c(c3)OCO4)c(-c3ccco3)nc2c1,·,·,?,?,-36.7%,4.47µM*
Cc1ccc(CN2CCN(Cc3ccc(Oc4ncccn4)cc3)CC2CCO)cc1 (stereo unspecified),-4.0,-10.3,-4.2%,39.4%,-10.9%,28.6%[12.7 µM]
CCn1c(=O)cc(OCC(=O)N2CCCCCC2)c2ccccc21,-7.6,1.1,15.8%,23.1%,11.0%,23.3%[59 µM]
COc1ccc(OC)c(/C=c2\sc3nc(-c4cccs4)nn3c2=O)c1,3.3,6.0,-16.7%,9.6%,-3.6%,11.2µM*
CC(=O)N1CC=C2C(C#N)=C(N)C(C#N)(C#N)[C@H](c3ccoc3)[C@H]2C1,-9.3,-15.7,-23.2%,18.7%,0.5%,?
CCc1ccc(NC(=O)CSc2cn(CC(=O)N3CCOCC3)c3ccccc23)cc1,·,·,-5.9%,23.7%,-10.9%,-9.0%[59 µM]
C=C(C)Cn1c(CCn2c3ccccc3c3ccccc32)n[nH]c1=S,-17.6,-3.2,-27.1%,31.4%,-31.9%,?
CC1CCN(S(=O)(=O)c2ccc(NC(=O)C3CSC4(C)CCC(=O)N34)cc2)CC1 (stereo unspecified),-8.3,0.3,79.4µM*,8.3%,?,?
